Article PMC7862700, “An all-to-all approach to the identification of sequence-specific readers for epigenetic DNA modifications on cytosine”

Legend:
Experiment in all cases: DAPPL (digital affinity profiling via proximity ligation, sequencing); 10 mM Tris-HCl pH 7.5, 50 mM NaCl, 1 mM DTT, 4% glycerol, room temperature, 30 min; GST-TFs on glutathione beads, 16-mer random dsDNA library, 0.1% formaldehyde crosslink after washing; high values mean tight binding
FLI1 = target: T1, FLI1 (Homo sapiens, UniProt Q01543 1-452); conditions: protein: recombinant; tags: N-terminal GST; dsDNA, one strand shown
T1 sequence: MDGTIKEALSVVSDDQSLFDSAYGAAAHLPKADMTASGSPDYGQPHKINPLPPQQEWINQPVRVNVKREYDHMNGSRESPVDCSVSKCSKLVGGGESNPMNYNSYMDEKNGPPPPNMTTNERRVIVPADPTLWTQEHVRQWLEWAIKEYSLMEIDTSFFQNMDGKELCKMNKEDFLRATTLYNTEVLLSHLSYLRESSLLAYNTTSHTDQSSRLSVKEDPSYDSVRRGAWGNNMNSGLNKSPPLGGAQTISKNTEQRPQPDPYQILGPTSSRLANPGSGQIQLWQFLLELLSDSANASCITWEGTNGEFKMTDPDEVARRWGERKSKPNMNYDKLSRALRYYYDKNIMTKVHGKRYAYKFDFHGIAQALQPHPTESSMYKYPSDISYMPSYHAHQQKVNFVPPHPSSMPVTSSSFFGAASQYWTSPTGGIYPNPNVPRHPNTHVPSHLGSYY
In short: (§1)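 A tag-only sample was pooled with DNA-barcoded human transcription factors that had been expressed in yeast as GST fusions and captured on glutathione beads. The pools were incubated for 30 min at room temperature with 200 nmole of a random double-stranded 16-mer DNA library in Tris/NaCl/DTT/glycerol buffer, then washed, crosslinked with 0.1% formaldehyde, proximity-ligated (BsaI/T4 ligase, 1 h, 37 °C), PCR-amplified and sequenced on an Illumina NextSeq500. Binding signal is each hexamer's read frequency for a factor divided by its frequency for the tag-only sample.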

ELK1 = target: T2, ELK1 (Homo sapiens, UniProt P19419 1-428); conditions: protein: recombinant; tags: N-terminal GST; dsDNA, one strand shown
T2 sequence: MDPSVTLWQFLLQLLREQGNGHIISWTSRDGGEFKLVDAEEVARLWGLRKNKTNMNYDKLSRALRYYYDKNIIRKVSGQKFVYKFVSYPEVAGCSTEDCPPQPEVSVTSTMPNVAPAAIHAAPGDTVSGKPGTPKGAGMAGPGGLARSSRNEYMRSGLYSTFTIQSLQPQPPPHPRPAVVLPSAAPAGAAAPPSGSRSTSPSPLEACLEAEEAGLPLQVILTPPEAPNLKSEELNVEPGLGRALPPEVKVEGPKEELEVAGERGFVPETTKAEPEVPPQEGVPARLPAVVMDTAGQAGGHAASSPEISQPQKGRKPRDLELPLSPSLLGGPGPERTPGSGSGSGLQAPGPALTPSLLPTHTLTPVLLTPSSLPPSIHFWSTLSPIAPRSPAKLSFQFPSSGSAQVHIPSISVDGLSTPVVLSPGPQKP
In short: as §1

GABPA = target: T3, GABPA (Homo sapiens, UniProt Q06546 1-454); conditions: protein: recombinant; tags: N-terminal GST; dsDNA, one strand shown
T3 sequence: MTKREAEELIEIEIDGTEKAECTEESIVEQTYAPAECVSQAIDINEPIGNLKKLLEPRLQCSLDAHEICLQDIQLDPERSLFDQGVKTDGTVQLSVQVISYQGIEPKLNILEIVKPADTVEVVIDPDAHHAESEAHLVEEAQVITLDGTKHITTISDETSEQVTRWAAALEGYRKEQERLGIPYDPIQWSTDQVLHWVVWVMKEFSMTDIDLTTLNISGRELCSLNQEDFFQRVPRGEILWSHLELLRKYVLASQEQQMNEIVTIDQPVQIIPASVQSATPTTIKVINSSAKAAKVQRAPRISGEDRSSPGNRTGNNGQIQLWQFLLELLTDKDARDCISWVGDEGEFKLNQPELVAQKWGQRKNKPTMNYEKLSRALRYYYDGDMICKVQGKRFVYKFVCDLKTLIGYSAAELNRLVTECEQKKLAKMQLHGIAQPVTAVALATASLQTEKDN
In short: as §1

ERG = target: T4, ERG (Homo sapiens, UniProt P11308 1-479); conditions: protein: recombinant; tags: N-terminal GST; dsDNA, one strand shown
T4 sequence: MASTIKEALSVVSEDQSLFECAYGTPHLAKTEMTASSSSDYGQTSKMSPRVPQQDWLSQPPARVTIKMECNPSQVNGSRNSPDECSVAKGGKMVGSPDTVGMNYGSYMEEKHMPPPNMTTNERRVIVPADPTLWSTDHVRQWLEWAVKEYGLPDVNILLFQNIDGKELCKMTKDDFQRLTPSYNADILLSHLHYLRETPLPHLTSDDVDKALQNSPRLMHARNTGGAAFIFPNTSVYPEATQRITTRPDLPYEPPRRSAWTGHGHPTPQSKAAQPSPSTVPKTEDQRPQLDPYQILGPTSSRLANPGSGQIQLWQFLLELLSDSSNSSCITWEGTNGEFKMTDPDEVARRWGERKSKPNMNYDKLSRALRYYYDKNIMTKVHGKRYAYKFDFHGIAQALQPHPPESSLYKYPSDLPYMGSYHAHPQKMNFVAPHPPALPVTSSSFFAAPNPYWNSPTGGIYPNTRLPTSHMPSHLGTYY
In short: as §1

ELF1 = ELF1 (Homo sapiens, UniProt P32519 1-619); conditions: protein: recombinant; tags: N-terminal GST; dsDNA, one strand shown
In short: as §1

EHF = target: T5, EHF (Homo sapiens, UniProt Q9NZC4 1-300); conditions: protein: recombinant; tags: N-terminal GST; dsDNA, one strand shown
T5 sequence: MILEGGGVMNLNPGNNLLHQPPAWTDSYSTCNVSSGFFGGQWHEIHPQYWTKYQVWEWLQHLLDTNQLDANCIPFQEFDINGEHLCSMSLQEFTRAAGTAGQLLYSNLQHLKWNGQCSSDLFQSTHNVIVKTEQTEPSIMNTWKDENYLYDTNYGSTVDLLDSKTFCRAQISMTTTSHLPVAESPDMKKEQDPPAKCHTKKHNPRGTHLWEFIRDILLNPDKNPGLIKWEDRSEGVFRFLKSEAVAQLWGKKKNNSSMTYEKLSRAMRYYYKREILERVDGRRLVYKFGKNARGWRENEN
In short: as §1

SPI1 = SPI1 (Homo sapiens, UniProt P17947 1-270); conditions: protein: recombinant; tags: N-terminal GST; dsDNA, one strand shown
In short: as §1

SPIB = SPIB (Homo sapiens, UniProt Q01892 1-262); conditions: protein: recombinant; tags: N-terminal GST; dsDNA, one strand shown
In short: as §1

ELK3 = target: T6, ELK3 (Homo sapiens, UniProt P41970 1-407); conditions: protein: recombinant; tags: N-terminal GST; dsDNA, one strand shown
T6 sequence: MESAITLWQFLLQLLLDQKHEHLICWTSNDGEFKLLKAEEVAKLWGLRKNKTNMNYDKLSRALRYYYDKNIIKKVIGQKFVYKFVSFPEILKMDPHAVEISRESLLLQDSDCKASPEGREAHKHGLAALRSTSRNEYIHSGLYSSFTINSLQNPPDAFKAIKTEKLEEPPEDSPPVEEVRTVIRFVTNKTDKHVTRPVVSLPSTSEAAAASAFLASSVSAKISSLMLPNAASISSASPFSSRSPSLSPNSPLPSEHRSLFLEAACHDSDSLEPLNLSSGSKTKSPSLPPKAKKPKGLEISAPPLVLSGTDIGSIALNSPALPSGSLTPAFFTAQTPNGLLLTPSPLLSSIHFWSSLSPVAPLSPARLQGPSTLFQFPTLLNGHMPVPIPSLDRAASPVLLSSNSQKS
In short: as §1

FEV = target: T7, FEV (Homo sapiens, UniProt Q99581 1-238); conditions: protein: recombinant; tags: N-terminal GST; dsDNA, one strand shown
T7 sequence: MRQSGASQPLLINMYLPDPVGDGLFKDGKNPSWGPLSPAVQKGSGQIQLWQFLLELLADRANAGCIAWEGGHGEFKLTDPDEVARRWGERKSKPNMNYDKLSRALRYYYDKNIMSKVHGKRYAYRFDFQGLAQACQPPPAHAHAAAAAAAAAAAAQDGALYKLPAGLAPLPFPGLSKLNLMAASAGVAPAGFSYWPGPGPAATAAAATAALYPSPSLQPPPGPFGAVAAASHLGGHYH
In short: as §1

ETV5 = ETV5 (Homo sapiens, UniProt P41161 1-510); conditions: protein: recombinant; tags: N-terminal GST; dsDNA, one strand shown
In short: as §1

HSF1 = HSF1 (Homo sapiens, UniProt Q00613 1-529); conditions: protein: recombinant; tags: N-terminal GST; chain copies: 3; dsDNA, one strand shown
In short: as §1

ELF4 = ELF4 (Homo sapiens, UniProt Q99607 1-663); conditions: protein: recombinant; tags: N-terminal GST; dsDNA, one strand shown
In short: as §1

ELK4 = target: T8, ELK4 (Homo sapiens, UniProt P28324-2 1-405); conditions: protein: recombinant; tags: N-terminal GST; dsDNA, one strand shown
T8 sequence: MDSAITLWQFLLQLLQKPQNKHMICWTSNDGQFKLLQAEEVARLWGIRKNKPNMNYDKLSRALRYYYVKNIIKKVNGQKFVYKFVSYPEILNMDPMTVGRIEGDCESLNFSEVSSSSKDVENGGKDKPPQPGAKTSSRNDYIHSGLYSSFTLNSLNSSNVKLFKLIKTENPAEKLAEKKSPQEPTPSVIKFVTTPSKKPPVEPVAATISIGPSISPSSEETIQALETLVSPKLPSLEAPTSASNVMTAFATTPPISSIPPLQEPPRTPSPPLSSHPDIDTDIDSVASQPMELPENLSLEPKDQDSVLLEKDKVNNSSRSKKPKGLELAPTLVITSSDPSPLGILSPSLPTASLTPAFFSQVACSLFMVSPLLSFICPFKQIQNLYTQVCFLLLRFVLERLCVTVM
In short: as §1

ETV2 = target: T9, ETV2 (Homo sapiens, UniProt O00321 1-342); conditions: protein: recombinant; tags: N-terminal GST; dsDNA, one strand shown
T9 sequence: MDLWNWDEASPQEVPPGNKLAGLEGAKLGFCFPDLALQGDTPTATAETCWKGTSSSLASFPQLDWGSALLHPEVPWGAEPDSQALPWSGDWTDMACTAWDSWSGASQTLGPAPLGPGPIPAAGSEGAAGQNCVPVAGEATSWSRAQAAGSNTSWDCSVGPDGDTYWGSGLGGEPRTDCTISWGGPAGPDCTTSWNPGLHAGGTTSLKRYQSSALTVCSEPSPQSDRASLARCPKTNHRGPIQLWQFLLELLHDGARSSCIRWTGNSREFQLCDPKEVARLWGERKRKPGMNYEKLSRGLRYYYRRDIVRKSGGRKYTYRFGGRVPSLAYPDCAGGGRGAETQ
In short: as §1

ELF3 = target: T10, ELF3 (Homo sapiens, UniProt P78545 1-371); conditions: protein: recombinant; tags: N-terminal GST; dsDNA, one strand shown
T10 sequence: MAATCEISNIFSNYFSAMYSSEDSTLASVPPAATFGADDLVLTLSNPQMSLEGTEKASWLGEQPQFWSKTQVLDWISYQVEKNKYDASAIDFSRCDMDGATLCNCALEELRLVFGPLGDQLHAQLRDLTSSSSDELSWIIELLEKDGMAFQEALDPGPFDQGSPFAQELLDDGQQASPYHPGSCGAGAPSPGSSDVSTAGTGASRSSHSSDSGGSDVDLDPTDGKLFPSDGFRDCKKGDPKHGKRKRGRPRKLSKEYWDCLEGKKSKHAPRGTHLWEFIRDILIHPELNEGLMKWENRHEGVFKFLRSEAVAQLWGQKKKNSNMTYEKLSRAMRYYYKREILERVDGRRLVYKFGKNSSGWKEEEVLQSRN
In short: as §1

CRX = CRX (Homo sapiens, UniProt O43186 1-299); conditions: protein: recombinant; tags: N-terminal GST; dsDNA, one strand shown
In short: as §1

ETV1 = ETV1 (Homo sapiens, UniProt P50549 1-477); conditions: protein: recombinant; tags: N-terminal GST; dsDNA, one strand shown
In short: as §1

Chain of CRX (O43186 whole entry): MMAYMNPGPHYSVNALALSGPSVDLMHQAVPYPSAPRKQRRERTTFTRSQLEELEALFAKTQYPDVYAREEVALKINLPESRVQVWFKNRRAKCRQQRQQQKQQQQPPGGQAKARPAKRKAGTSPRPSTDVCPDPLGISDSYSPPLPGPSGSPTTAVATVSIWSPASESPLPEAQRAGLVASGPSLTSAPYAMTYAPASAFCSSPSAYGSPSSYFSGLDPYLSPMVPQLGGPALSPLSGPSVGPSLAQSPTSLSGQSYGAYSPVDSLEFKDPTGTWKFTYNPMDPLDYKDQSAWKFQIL
Chain of SPIB (Q01892 whole entry): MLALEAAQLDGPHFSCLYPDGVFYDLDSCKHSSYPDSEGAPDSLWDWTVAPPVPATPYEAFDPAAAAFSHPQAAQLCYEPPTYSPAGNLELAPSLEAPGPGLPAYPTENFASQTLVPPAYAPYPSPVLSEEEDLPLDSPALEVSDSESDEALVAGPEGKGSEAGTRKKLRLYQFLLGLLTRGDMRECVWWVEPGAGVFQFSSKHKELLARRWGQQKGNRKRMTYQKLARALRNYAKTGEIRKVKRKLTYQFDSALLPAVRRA
Chain of ELF1 (P32519 whole entry): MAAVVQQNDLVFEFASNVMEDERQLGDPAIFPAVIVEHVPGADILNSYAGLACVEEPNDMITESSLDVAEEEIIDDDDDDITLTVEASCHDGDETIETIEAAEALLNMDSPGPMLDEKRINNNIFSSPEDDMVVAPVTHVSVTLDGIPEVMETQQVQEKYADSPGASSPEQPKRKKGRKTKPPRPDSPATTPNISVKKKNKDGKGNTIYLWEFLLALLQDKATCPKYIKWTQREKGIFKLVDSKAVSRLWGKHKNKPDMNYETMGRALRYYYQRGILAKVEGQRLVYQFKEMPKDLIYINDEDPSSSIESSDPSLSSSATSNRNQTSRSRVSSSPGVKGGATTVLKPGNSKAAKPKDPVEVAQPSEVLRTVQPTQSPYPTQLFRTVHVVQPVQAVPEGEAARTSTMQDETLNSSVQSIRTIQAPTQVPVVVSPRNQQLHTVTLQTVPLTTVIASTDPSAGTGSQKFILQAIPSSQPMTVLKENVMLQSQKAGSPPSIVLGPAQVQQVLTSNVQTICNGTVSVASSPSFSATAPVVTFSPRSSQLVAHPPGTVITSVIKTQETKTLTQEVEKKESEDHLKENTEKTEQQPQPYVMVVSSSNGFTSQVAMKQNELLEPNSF
Chain of HSF1 (Q00613 whole entry): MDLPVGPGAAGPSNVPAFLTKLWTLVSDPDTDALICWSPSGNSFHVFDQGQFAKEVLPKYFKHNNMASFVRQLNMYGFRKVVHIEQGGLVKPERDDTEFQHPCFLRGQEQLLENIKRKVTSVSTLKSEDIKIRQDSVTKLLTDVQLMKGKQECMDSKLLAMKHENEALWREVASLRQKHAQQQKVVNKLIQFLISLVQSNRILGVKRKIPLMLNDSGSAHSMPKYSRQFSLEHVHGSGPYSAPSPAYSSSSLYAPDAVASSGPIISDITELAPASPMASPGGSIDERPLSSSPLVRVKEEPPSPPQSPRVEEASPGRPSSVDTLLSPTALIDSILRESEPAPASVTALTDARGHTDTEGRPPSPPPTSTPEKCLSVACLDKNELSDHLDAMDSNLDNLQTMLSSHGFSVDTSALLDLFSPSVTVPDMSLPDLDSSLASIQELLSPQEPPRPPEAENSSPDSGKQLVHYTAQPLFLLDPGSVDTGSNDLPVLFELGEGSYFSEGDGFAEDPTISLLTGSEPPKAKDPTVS
Chain of ETV1 (P50549 whole entry): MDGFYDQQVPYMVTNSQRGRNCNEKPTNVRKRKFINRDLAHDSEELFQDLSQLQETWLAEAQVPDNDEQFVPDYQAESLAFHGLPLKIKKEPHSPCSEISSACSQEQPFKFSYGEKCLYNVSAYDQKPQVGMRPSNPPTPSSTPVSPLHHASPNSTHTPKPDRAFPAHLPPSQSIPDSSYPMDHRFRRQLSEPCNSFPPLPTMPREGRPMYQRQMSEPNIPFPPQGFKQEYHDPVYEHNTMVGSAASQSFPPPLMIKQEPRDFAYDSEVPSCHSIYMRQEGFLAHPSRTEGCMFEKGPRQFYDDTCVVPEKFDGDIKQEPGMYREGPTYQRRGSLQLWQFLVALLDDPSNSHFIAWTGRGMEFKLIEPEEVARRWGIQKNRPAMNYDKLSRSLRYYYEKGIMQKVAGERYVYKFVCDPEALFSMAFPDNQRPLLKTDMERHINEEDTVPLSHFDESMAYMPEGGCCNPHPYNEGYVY
Chain of ELF4 (Q99607 whole entry): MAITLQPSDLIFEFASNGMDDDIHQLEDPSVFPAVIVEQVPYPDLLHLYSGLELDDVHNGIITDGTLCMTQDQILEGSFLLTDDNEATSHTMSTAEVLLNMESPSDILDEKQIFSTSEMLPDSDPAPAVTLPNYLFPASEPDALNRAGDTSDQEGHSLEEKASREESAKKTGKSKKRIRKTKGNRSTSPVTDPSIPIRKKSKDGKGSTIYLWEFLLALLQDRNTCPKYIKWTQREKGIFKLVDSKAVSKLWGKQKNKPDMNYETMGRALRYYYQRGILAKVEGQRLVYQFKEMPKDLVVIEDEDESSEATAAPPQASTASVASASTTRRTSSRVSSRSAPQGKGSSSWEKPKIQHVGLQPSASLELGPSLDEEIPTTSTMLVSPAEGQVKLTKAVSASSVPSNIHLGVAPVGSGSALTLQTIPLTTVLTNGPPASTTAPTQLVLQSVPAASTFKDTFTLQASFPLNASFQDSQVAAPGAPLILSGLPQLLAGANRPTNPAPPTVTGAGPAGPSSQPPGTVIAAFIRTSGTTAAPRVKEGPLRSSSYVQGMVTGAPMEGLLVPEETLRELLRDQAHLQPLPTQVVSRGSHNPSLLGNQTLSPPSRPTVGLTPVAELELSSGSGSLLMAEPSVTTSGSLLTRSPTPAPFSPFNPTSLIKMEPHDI
Chain of ETV5 (P41161 whole entry): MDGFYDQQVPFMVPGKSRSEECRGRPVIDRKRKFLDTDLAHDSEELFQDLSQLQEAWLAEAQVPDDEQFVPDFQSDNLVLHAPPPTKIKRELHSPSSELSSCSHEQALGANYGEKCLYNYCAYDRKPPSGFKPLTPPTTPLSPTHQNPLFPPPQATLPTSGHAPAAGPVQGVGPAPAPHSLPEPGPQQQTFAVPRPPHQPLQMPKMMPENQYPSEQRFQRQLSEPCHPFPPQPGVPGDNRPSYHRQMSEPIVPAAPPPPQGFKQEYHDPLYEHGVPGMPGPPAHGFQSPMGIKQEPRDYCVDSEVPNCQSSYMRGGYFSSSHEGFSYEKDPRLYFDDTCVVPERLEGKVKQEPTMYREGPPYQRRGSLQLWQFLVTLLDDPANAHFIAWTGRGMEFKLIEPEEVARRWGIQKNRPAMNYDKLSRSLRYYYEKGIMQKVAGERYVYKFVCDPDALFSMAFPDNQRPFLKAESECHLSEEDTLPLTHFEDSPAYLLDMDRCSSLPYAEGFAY

## ACAAGC
FLI1
  binding signal: 1.1 fold enrichment (6-mer frequency, TF over GST control)
ELK1
  binding signal: 1.11 fold enrichment (6-mer frequency, TF over GST control)
GABPA
  binding signal: 1.09 fold enrichment (6-mer frequency, TF over GST control)
ERG
  binding signal: 1.08 fold enrichment (6-mer frequency, TF over GST control)
ELF1
  binding signal: 1.1 fold enrichment (6-mer frequency, TF over GST control)
EHF
  binding signal: 1.08 fold enrichment (6-mer frequency, TF over GST control)
SPI1
  binding signal: 1.04 fold enrichment (6-mer frequency, TF over GST control)
SPIB
  binding signal: 1.12 fold enrichment (6-mer frequency, TF over GST control)
ELK3
  binding signal: 1.16 fold enrichment (6-mer frequency, TF over GST control)
FEV
  binding signal: 1.09 fold enrichment (6-mer frequency, TF over GST control)
ETV5
  binding signal: 1.12 fold enrichment (6-mer frequency, TF over GST control)
HSF1
  binding signal: 1.01 fold enrichment (6-mer frequency, TF over GST control)
ELF4
  binding signal: 1.13 fold enrichment (6-mer frequency, TF over GST control)
ELK4
  binding signal: 1.12 fold enrichment (6-mer frequency, TF over GST control)
ETV2
  binding signal: 1.06 fold enrichment (6-mer frequency, TF over GST control)
ELF3
  binding signal: 1.07 fold enrichment (6-mer frequency, TF over GST control)
CRX
  binding signal: 1.07 fold enrichment (6-mer frequency, TF over GST control)
ETV1
  binding signal: 1.16 fold enrichment (6-mer frequency, TF over GST control)
